Over roughly 33,000 sequences, “E-score (-0.5 to 0.5)” has its median near -0.015; the highest 2% begin near 0.3. The sample holds the highest values, similar sequences and a random draw of the others, so the mix is not that of the screen.
target: T1, Abf1 (UniProt P14164); assay: PBM E-score (8-mer binding enrichment) (E-score (-0.5 to 0.5)); higher = stronger / more preferred TF binding; conditions: protein concentration: 200 nM; construct: GST-full length
T1 sequence: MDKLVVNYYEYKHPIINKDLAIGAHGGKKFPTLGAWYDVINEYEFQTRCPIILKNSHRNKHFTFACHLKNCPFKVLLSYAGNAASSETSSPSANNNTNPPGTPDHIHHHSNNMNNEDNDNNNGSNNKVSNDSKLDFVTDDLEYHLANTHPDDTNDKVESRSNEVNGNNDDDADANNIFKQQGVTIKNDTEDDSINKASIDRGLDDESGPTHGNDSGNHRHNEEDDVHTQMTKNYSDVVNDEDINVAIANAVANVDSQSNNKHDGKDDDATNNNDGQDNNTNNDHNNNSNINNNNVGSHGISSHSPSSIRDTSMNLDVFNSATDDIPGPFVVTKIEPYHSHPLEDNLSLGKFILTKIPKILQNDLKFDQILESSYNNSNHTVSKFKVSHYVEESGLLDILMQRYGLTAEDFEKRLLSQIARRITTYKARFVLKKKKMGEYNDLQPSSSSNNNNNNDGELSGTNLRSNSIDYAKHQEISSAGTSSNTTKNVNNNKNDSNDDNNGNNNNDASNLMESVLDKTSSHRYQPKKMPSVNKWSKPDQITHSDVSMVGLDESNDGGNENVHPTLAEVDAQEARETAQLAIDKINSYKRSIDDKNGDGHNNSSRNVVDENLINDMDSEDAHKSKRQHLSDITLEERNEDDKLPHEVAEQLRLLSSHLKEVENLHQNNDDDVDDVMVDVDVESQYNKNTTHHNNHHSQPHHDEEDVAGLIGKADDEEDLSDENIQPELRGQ
Method: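 Universal 'all 10-mer' protein binding microarrays (Agilent AMADID 015681) probed with GST-tagged S. cerevisiae TFs (full-length or DBD) made by in vitro transcription/translation (PURExpress), about 100-200 nM. Bound TF was detected with fluorescent anti-GST. Each ungapped 8-mer (which stands for itself and its reverse complement) is scored by the PBM enrichment score (E-score), a modified Wilcoxon-Mann-Whitney statistic from -0.5 to +0.5, computed with the Universal PBM Analysis Suite. Scale: above 0.35 generally sequence-specific binding.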

Sequence	PBM E-score
AGCAGGCA	-0.114
AAATGATC	0.228
TCAGACGA	0.305
ACATCGTG	0.185
ACTATGGA	-0.013
CATCGTGA	0.135
TATTAATA	0.00602
ATCACGCG	0.373
ATAGATAC	-0.0386
CAACGTTC	-0.145
GCTCCTGA	-0.23
ATTCGTCA	0.164
AGACGTTG	0.109
CCGTGACG	0.198
AGTGAAGG	-0.145
ACGTGATA	0.318
CACATCAC	0.244
GCGTACCA	-0.0406
ATGATGCG	0.104
GTGATTAA	0.249
GGGTAGAA	-0.0486
GCCCAAAA	-0.114
GACGACAC	0.252
CCGTGCAC	0.31
CTTAGCGC	0.117

Sequence	PBM E-score
AAATATCA	0.376
GTGGTGTA	-0.0517
ATCTGAAG	-0.1
AAGCCCCC	-0.352
AAAAGGCT	-0.0975
CGCGGGAC	-0.172
AGTGATAG	0.303
CATCCATA	0.0978
ATGTAGGG	-0.256
GTACGATA	0.259
AGTTGTGC	-0.108
CGCACGAG	0.156
CTAGCTGC	-0.114
AATAGTGC	0.0751
CGTACAGC	-0.0515
AGTCACTG	0.0546
GTCCGGTA	0.00344
CGATAATA	0.326
CTGTACGA	0.383
GCCGAAAA	0.173
CGTACGAC	0.417
ATTACGTG	0.176
AGTGTTCA	-0.11
CTATTAAA	-0.0136
ATTCTATC	0.127

Sequence	PBM E-score
AAGGGATA	0.0355
GCGAGTGA	0.137
AGAGTGAA	-0.0316
GTACGAAC	0.418
ATCGAAAA	0.0388
AGAGGGTC	-0.274
AACGGCTA	0.193
ATATCATG	0.297
CAGTGACA	0.3
ACTGCGAT	-0.0827
CCTCCCAG	-0.196
CAAATGAA	-0.155
AGGTCCAC	-0.0594
CGAAGTGA	0.272
AGATATCT	0.158
ATGATACA	0.202
GTTTATCA	0.304
ACCGTATG	0.27
ACGAACGC	0.214
ATCGTTTG	0.298
CGACGAAA	0.363
GGTCCCAA	-0.136
ATGTAGAC	-0.0712
GTGACATA	0.43
TCAATAGA	-0.172

Sequence	PBM E-score
CAATCTAC	-0.0654
CCTACGTC	0.0219
ACGCACGC	-0.0387
TGGCTTAA	0.115
CGAATGGA	0.0823
TCGTATAA	0.4
ACTTCGTA	0.297
AGATGATA	0.364
GGAGATAA	0.0908
ACGACCGC	0.041
CTGTGATA	0.201
AATGATCG	0.232
GTCGTGCA	0.374
CGTCTTTC	0.0707
AACGGCGT	0.227
ATGACATC	0.308
CTACGGTA	0.138
GCCGTACA	0.294
AAGGACAT	0.0941
GGTAATAC	0.099
AATCACTA	0.359
ACCTTTTG	-0.00807
GAATGAAC	-0.112
ATACAAAA	0.0848
CATTGTGC	-0.115

Sequence	PBM E-score
AAATCATC	0.278
CCGGATGA	-0.024
CGATACAG	-0.0796
CTCACTTA	0.14
CGACGGCG	0.171
AGGCTTAT	-0.0827
CTGTGATC	0.0861
ATAAGATG	0.201
ATGATAAA	0.406
GACTGCGA	-0.206
AAGATAAA	0.132
AGGCCCTA	-0.113
CATGCCGG	-0.00463
TAATGCCA	-0.0319
CATACGGA	0.295
ACACACGA	0.279
AGATAAGG	0.00618
ATGGCGAG	0.0386
AGACGGCG	0.306
ACGAAGTC	0.152
GGACATAA	-0.032
GATATACC	0.34
TGACATCA	0.274
GTGATCCA	0.132
ATCATACC	0.205

Sequence	PBM E-score
CCCATTTC	-0.182
GCTTGCGA	0.0664
CGTACAAG	0.357
CATGCGGC	-0.229
AGGTACCT	-0.101
CCTCGTGA	0.363
CGGTGATA	0.334
CCGTGCGA	0.354
AGTCATTA	0.037
ATAACGGG	0.0588
ATCGCGAG	0.138
AGACGACG	0.235
ATCATAAG	0.105
GGGTGCTA	-0.118
CAGAAGGG	-0.136
ATGTACGG	0.241
CACGGCGA	0.305
TGTGACAA	0.221
AAGGCTCG	-0.0968
CATCATGC	0.128
CGATTGGC	-0.0866
CCGAACGA	0.251
CCTCCGTA	0.116
AGTATGCA	0.111
CCGTGCGC	0.218

Sequence	PBM E-score
GGTCGCCA	-0.074
GCACGCAC	0.0219
ATACGGTC	0.26
CATAAACG	0.22
TCATAGAA	0.121
CGTTTATC	0.297
GGATATAA	0.298
CTCACGTC	0.0288
GTCGTAAA	0.184
AATTAATA	0.302
CACGAACG	0.372
GGCCCTTA	-0.233
CCTCGTAA	0.131
ATGATCTA	0.297
CCCCAACG	-0.0545
AGACGAAG	0.135
AGAGTGAT	0.387
AGAATGAC	0.255
GGTCACGA	0.27
AGATTTCA	-0.0514
CCCGTACG	0.348
AGTGAAGA	0.129
CCTATTTC	0.095
GCACGACA	0.338
TAAAGACA	-0.183

Sequence	PBM E-score
CTGTCTGC	-0.243
GATCACCC	0.261
CTCGTTTA	0.0984
CGTGTCAC	0.327
CAGTGAGC	-0.118
AATGACTA	0.222
AGGTCGAT	0.132
CACAAGAG	-0.0119
ACCGAGGT	-0.113
CCGACACC	-0.195
GAGTATCC	0.0845
AAGAAAAA	-0.0775
CACTATGA	-0.138
CTGACAAA	0.0266
ACGCGCCT	-0.0785
GCTCGAGA	-0.143
ACCCGTAC	0.299
ACAGTGAT	0.294
AGCTCGTA	0.149
AACCAGCC	-0.0913
GGCGTACA	0.0819
GATTATTA	0.0366
CCCTCGTA	0.126
CCTACGAA	0.253
CCCTTAGG	-0.0737

Sequence	PBM E-score
CTCGGGAA	0.0853
TCGTGACA	0.354
GCAGAACA	-0.122
AGTGACAA	0.439
TGTACAAA	0.0674
GCCTAGGA	-0.178
GCGCCGTA	0.291
AAAGCCTT	-0.219
AGGATCTC	-0.0704
ACGCTAGT	0.043
AGATCACG	0.35
GACGATAA	0.363
CGAATTCC	-0.0103
GCTATCAC	0.211
AGTACGAT	0.106
CCAGACAG	-0.2
GCAGACGA	0.174
ATTTATGA	0.229
TATCGCGA	0.34
ACCAGTGG	-0.261
GCGTCACA	0.02
GCATATCC	0.179
TCATATGA	0.101
ATCTACGC	0.0634
ATAGATCA	0.267

Sequence	PBM E-score
GGCGTGCA	-0.0867
GCCCTACC	-0.149
ATGATGAC	0.306
ATACGACC	0.239
ACCATTTA	0.0343
ACCTCACC	-0.0217
GCACGAGA	0.178
GCGTGGCA	-0.0717
CGTCTCTC	0.162
GCCGTAAC	0.211
GGGTGACC	0.188
ACTCTATA	0.145
GTGACAAC	0.375
ACGTATCA	0.33
CCAGTCTA	-0.227
AAATACGC	0.0308
GCGTAAAA	0.103
AATATATC	0.139
ATTTCCGG	0.0492
CATATTAG	0.136
CATGATCG	0.0839
AATCACGG	0.213
ACGCTGAT	0.0221
GCCCACGA	0.019
ACCTAACC	0.0492

Sequence	PBM E-score
CATAGCAG	-0.126
AGACACGA	0.083
CCGACAGA	-0.00185
TACAGGGA	-0.19
AATTTCGC	-0.0531
ACGGGCGA	-0.00147
ACTTCAGC	-0.124
TCACACAA	0.0163
CGTATCAG	0.0845
GATCGACC	-0.0655
AGGTTTCG	-0.199
GAATCCCA	-0.00947
CGCCGTAC	0.315
TACGAATA	0.25
CATCACTA	0.351
GATATCGA	0.271
AAGTGAGT	0.0964
CAATACTG	-0.239
TTTTAAAA	0.0597
ATTATGGG	0.00349
AAGAGAGT	-0.24
AGTGGTTA	0.0354
CAAAGTGA	0.28
ATGATGAG	0.141
TCGTACGA	0.455

Sequence	PBM E-score
CGGGTTAG	-0.173
GGTACGAA	0.339
GCGGTTTA	-0.161
CGGTGATC	0.214
ACACCAAT	0.0514
ATTAGCGA	0.136
CCTACGAC	0.288
CTCGTGAA	0.224
ATCACTCG	0.31
TACGGCAA	0.301
ACGATATG	0.304
ACTCTGAT	0.043
CATGATAC	0.236
GGCCGTAA	0.121
AATGTCGT	0.302
ACCGTACG	0.34
ACGAAGTG	0.301
GCAGGTAC	-0.221
TAGCCCTA	-0.149
CCATACGG	0.281
ATAATAGC	0.0936
ATGACATA	0.401
AAATCGTG	0.192
TATGCGGA	0.0153
CGAATACG	0.189

Sequence	PBM E-score
CGTTTATA	0.196
GAGTGATC	0.327
AATACGAA	0.337
ATTAGTGG	0.1
TATCGTCA	0.33
CCGCGAAC	0.00614
CCGTGATA	0.283
GCACCCTA	-0.149
GCGTACGA	0.317
CTCTATAC	0.116
AACCGTGG	-5e-05
GCCATGAA	-0.0667
GACGACCA	0.286
AATTGAAA	0.116
AATTTCGA	0.00012
ACCGTTTG	0.103
GAATATCA	0.334
AGTAGTTG	0.067
ATATCGTG	0.318
CGTAATAG	0.112
ATAAATTG	0.115
CGTCACTC	0.173
ATAATGAT	0.344
AGAGAAGA	0.0299
AGTATATG	0.0541

Sequence	PBM E-score
ACCCTACA	-0.153
GATCACGC	0.366
GAAGTGAC	0.411
CTCGACAA	-0.0758
AAAAGTTA	0.151
GGAGCCCC	-0.293
AACAGCAC	-0.13
ATCATCAA	0.26
ACTTACCT	-0.165
GCGTTCAA	-0.0872
ATCACTAA	0.359
GCTCACGA	0.125
AGAATTTG	-0.0116
CGACGTAA	0.123
ATACGGCA	0.376
TAACTCTA	-0.0858
TGAGAGCA	-0.0853
TACAGCCA	-0.224
GACATTAA	0.227
AATACTAC	0.301

Reference: the supplement of paper PMC3334620
